D2 ag-1: activates the human D2 dopamine receptor; P14416; DiscoveRx PathHunter D2 beta-arrestin, luminescence, 90 min; 100% = 57 uM dopamine signal; activation, % (concentration not given with the values); 360,000 tested, 0.084% active; AID 624465; in the data active = activation above about 40%; inconclusive = between about 15% and that limit
Target sequence (P14416 whole entry, looked up): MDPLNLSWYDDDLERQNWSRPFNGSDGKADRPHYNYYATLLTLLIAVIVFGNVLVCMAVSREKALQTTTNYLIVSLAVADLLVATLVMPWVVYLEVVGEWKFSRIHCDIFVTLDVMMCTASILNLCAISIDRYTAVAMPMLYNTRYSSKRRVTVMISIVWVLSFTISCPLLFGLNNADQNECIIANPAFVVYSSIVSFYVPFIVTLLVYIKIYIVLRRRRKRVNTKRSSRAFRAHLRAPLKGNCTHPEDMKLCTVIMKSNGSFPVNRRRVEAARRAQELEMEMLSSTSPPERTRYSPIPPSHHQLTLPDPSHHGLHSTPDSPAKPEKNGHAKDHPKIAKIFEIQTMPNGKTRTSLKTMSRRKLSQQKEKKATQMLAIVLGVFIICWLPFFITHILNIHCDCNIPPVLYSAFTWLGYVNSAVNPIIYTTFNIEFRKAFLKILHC
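Agonist mode: compounds alone added to overnight-plated D2 PathHunter cells for 90 min at 37 C, with 57 uM final dopamine (EC100) defining full response. Beta-arrestin recruitment detected by chemiluminescent reagent, read after 1 h at ambient temperature.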
D2 antagonist: antagonists of human D2 dopamine receptor; P14416; AID 485344; 340,000 tested, 2% active; HEK293 TREx D2 cells, calcium flux, dopamine EC80; inhibition, % at 10 µM; in the data active = inhibition above about 30%; inactive = below that, where a call was filed; also: 0% is about no effect
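Inhibition of EC80 dopamine-driven calcium flux, recorded kinetically, defines activity here; cells are a tetracycline-induced HEK293 T-REx line expressing force-coupled D2.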
D2 PAM-1: positive allosteric modulators of human D2 dopamine receptor | P14416 | HEK293 T-REx D2, calcium flux, EC20 dopamine potentiation | potentiation, % at 10 µM | 340,000 tested, 0.34% active;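 active = potentiation over 3 SD above the plate norm, cut at about 30% in these data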; also: 0% is about no effect
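Potentiation of an EC20 dopamine calcium response measured kinetically over 180 s, after a preceding 180 s compound-only read flagging agonists. Cells: inducible Hek293 Trex D2 line, 4000/well, cultured overnight at 30 C before dye loading.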
D2 PAM-2: positive allosteric modulators of human D2 dopamine receptor; P14416; DiscoveRx D2 beta-arrestin cells, luminescence, 90 min; 100% = 57 uM dopamine signal; potentiation, % (concentration not given with the values); 360,000 tested, 0.23% active; AID 624464; in the data active = potentiation above about 50%; inconclusive = mostly about 30% to 49%
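PathHunter D2 cells, attached overnight at 37 deg C, received compound in DMSO plus dopamine at EC20 (50 nM final) for 90 min at 37 deg C. Beta-arrestin recruitment was read as luminescence after 1 h with detection reagent at ambient temperature.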
D2 ag-2: D2 dopamine receptor (human) agonism; P14416; HEK293 T-REx D2 cells, calcium flux agonist mode; activation, % at 2 µM; 340,000 tested, 0.53% active; AID 485358;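 active = activation over 3 SD above normal in the single-dose calcium agonist read, cut at about 30% in these data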; also: 0% is about no effect
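HEK293 Trex D2 cells, tetracycline-induced, o/n 30 C 5% CO2; no-wash Ca dye, RT 30–90 min; 10-cycle baseline, 23 nl cpd added, kinetic Ca read 180 s; agonist hits = positive Ca response.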
The depositor's hits bear a star; ? = inconclusive; . = no result given. Hits are enriched below; roughly 2.4% of the tested compounds scored in any of these assays.

SMILES	D2 ag-1	D2 antagonist	D2 PAM-1	D2 PAM-2	D2 ag-2
CCC1CCCCN1CCCNC(=O)CSc1nc2nc(C)c(Cc3ccccc3Cl)c(C)n2n1 (stereo not given)	-5	-6	31*	-17	0
COc1cccc(N2CCN(C3OC(=O)c4ccccc43)CC2)c1 (stereo not given)	0	30*	4	-1	-2
Cc1ccc2c(c1)cc(CN(Cc1ccco1)C(=O)COc1ccccc1)c1nnnn12	-1	23	-1	-17	2
O=C(c1ccc(Br)c([N+](=O)[O-])c1)N1CCN(Cc2ccccc2)CC1	0	-5	4	-5	1
O=C1CCCc2c1cc(C(=O)O)c(=O)n2-c1ccccc1	-2	7	-4	3	0
Cc1ccc(S(=O)(=O)N(C)C)cc1NC(=O)COC(=O)C1CCN(S(=O)(=O)c2cccs2)CC1	-4	35*	0	-4	0
CC(C)N1CCc2c(sc(NC(=O)CCS(=O)(=O)c3ccccc3)c2C#N)C1	-4	34*	9	-3	0
COc1cccc(/C=C/C(=O)Nc2cccc(C(C)=O)c2)c1OC	6	-1	-19	-5	0
CC(C)/C=C(/C(=O)c1ccc(Cl)cc1Cl)n1cncn1	46*	2	6	21	1
C/C(=N\NC=O)c1ccncc1	-18	3	30*	-8	0
O=C(CN1CCN(c2ccccc2)CC1)N1CCc2[nH]c3ccccc3c2C1	2	11	-18	-26	36*
CCOC(=O)c1c(NC(=O)c2cc(=O)c3cc(C)ccc3o2)sc2c1CCCC2	.	.	-4	.	1
CCc1ccc(NC(=O)CN(Cc2ccccc2)S(=O)(=O)c2ccc3nc(C)sc3c2)cc1	.	.	-17	.	.
O=C(NC1CC2CCCC(C1)N2Cc1ccccc1)c1cccc(F)c1 (stereo not given)	-1	84*	-22	-80	0
CCCN(CCC)CCNC(=O)c1cc(Sc2ccc(Cl)cc2)nc2ccccc12	.	.	1	.	-1
O=c1n(Cc2ccc(F)cc2)c2ccccc2c2nc(-c3ccccc3)nn12	.	.	-3	.	0
O=C(NCCc1ccccc1)c1ccc(CS(=O)(=O)c2ccc(Br)cc2)o1	-3	-8	-1	-15	0
CCN(CC)CCOC(=O)c1ccc(Cl)cc1Cl	-1	33*	-14	-29	-1
CCCCN(C)CCN1C(=O)C2C(C(=O)Nc3cccc(OC)c3)C3C=CC2(O3)C1C(=O)NC1CCCCC1C (stereo not given)	1	5	6	-2	-2
Cc1ccc2c(c1)-c1c(cnn1CC(=O)N1CCN(c3cc(C)ccc3C)CC1)CO2	.	.	-4	.	0
O=C(Nc1nnc(-c2ccccc2Cl)o1)c1nc2ccccc2s1	-3	8	-17	-7	39*
CCCOc1ccc(CN(C(=O)c2nc(SC(C)C)ncc2Cl)C2CCS(=O)(=O)C2)cc1 (stereo not given)	.	.	15	.	0
Cc1csc(Sc2ccc([N+](=O)[O-])cc2C(=O)OCC(=O)NC2CCCC(C)C2C)n1 (stereo not given)	-1	-14	14	1	-1
COc1cc2c(cc1Cl)/C(=C\CCN(C)C)c1ccccc1S2	-3	37*	-22	-49	2
Cc1oc(-c2ccccc2Cl)nc1CS(=O)(=O)CC(=O)NC(C)CCc1ccccc1 (stereo not given)	.	.	-3	.	1
SMILES	D2 ag-1	D2 antagonist	D2 PAM-1	D2 PAM-2	D2 ag-2
COc1ccccc1CNC(=O)c1cc2c(=O)n(Cc3cccs3)ccc2nc1C	.	.	-16	.	1
NC(N)=NCc1cccc(I)c1	5	34*	-5	-17	1
COc1ccc2ccccc2c1/C=N/NC(=O)c1nnn(-c2nonc2N)c1CN(C)C	1	-3	13	-7	-1
CCCCn1c(NC(=O)c2ccccc2)c(C#N)c2nc3ccccc3nc21	0	38*	0	2	7
CC(C)=C(C#N)c1nc2ccccc2s1	-4	-24	-3	-1	1
COc1ccccc1/C=C/CN1CCC(Oc2cc(C(=O)NC3CC3)ccc2OC)CC1	-5	59*	-20	1	-1
Cc1ccc(OCCCN(C)C)c(Br)c1	-2	37*	8	-18	0
O=C(NC1CCCCC1)c1cc2c(Cl)nc3ccccc3c2s1	.	.	-7	.	1
CC(CCc1ccccc1)NC(=O)CN1CCN(Cc2ccccc2)C1=O (stereo not given)	-2	-7	-7	-4	1
Cc1oc(-c2ccc(C(=O)NCc3ccccc3)cc2)nc1CN1CCc2ccccc21	.	.	17	.	1
CCNC(=O)c1ccccc1SCC(=O)Nc1ccc(F)cc1	-3	23	35*	-7	0
COc1cccc(-n2cnnn2)c1	-1	38*	-11	-14	0
COc1cc(OC)cc(C(=O)N2CCN(C3CCCCC3)CC2)c1	-2	-3	5	-8	0
COc1cc(/C=C2\SC(=S)N(Nc3ncc(C(F)(F)F)cc3Cl)C2=O)ccc1O	-14	-1	-11	-36	21
CN(C)C(CNC(=O)c1ccc(C(=O)c2ccccc2)cc1)c1ccccc1 (stereo not given)	-6	-9	-18	-13	0
Cc1nc(-c2ccc(Cl)cc2)sc1C1(C)CC(c2cccc(F)c2)=NO1 (stereo not given)	-3	30*	-1	-5	0
O=C(COC(=O)/C=C/c1ccco1)NCc1ccc(Cl)cc1Cl	8	.	.	0	.
CC(=O)NC(c1cc(Cl)c2cccnc2c1O)C(C)C (stereo not given)	.	-7	-14	.	0
[O-][n+]1onc2c3cc(-c4ccccc4)nnc3ccc21	8	-23	3	53*	-1
CN(C)CCOCCOc1ccccc1-c1ccccc1	1	-16	29	-21	1
Cn1c2c(c(=O)n(C)c1=O)C1(C(=O)Nc3ccccc31)C(C#N)=C(N)O2 (stereo not given)	10	.	.	54*	.
O=C(COC(=O)C1CCN(S(=O)(=O)c2cccs2)CC1)Nc1ccccc1Br	12	-28	1	-5	1
O=C(NCc1ccccc1Cl)c1ccc(NC(=O)c2nsc3ccccc23)cc1	.	.	-6	.	1
Oc1ccc(N=Cc2ccc(O)c(O)c2)cc1	?	-19	13	83*	0
COc1cc(/C=C2/C(=N)N3C(SC)=NSC3=NC2=O)ccc1OC(=O)c1ccco1	-7	-5	-10	-8	0
COc1ccc(-c2nc(CS(=O)(=O)CC(=O)NCc3cccc(F)c3)c(C)o2)cc1	-5	54*	-6	-4	0

Bioassay records deposited in PubChem BioAssay by National Center for Advancing Translational Sciences (NCATS).
